# Screening results from PubChem BioAssay.
# HEK293 cAMP cs = qHTS Assay for Agonists of the Thyroid Stimulating Hormone Receptor: Activators of Intracellular cAMP Concentrations in Parental HEK 293. parental HEK293 CNG cAMP sensor, membrane potential fluorescence. Potency, µM (doses to about 57.1 µM), without a hit: at the highest dose activation, actives largely listed as activators. 2.5% of 73,000 active. AID 938, 2007; further: % of control where 0% means no effect; nearly all actives have a fitted effect of over 55% in size
#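 Parental HEK 293 cells stably expressing a modified CNG channel (no TSHR) report cAMP rise as membrane depolarization. Membrane potential dye with 100 uM RO 20-1724 was loaded for 60 min at room temperature, then compound added for 30 min; fluorescence read at 590 nm.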
# Tau filament bind = qHTS Assay for Tau Filament Binding. Microtubule-associated protein tau (Homo sapiens), P10636. recombinant tau filaments, thioflavin S fluorescence, 15 h; filaments grown with octadecylsulfate alongside compound. Potency, µM (doses to about 57.1 µM), for the others: at the highest dose activity change, negative = inhibition. 2% of 71,000 active. AID 596, 2007;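 further: on the % scale 0 is the no-effect control and ±100 the full control effect; actives lower thioflavin S fluorescence by blocking filaments or displacing dye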
#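 His-tagged recombinant human tau (exons 2, 3, 10; 1 uM final) fibrillized with 30 uM sodium octadecylsulfate, 15 h at 37 C, in pH 7.4 HEPES buffer with 10 uM thioflavine S and 5 mM DTT. Reduced ThS fluorescence (450/510 nm) marks activity.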
# ERK AVP block = qHTS Assay for Inhibitors of the ERK Signaling Pathway using a Homogeneous Screening Assay; HEK293-V1b, vasopressin-stimulated pERK AlphaScreen; Potency, µM (highest dose often 57.5 µM), for inactives: at the top dose activity, negative = inhibition, usual class: inhibitors; 0.99% of 72,000 active; AID 995, 2007; further: on the % scale 0 is the no-effect control and ±100 the full control effect; nearly all actives have a fitted effect of over 55% in size
#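 HEK293 cells stably expressing V1b receptor, seeded overnight in 1% FBS, were treated with compounds for 30 min at 37C, then stimulated 5 min with 25 nM vasopressin; phospho-ERK read by AlphaScreen SureFire after lysis.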
# FLuc inh = qHTS Assay for Inhibitors of Firefly Luciferase | Luciferin 4-monooxygenase (Photinus pyralis), P08659 | Potency, µM (highest dose often 57.1 µM), for the others: at the top dose activity change, negative = inhibition, most hits filed as inhibitors | purified firefly luciferase, luminescence, 8 min | 2.2% of 72,000 active; further: on the % scale 0 is the no-effect control and ±100 the full control effect; nearly all actives have a fitted effect of over 40% in size
#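 Titration-based qHTS; buffer 50 mM imidazole pH 7.2, 50 mM KCl, 7 mM MgCl2, 10 uM ATP, 0.01% Tween 20, 0.05% BSA; luciferase/luciferin detector mix added after compound; 8 min, ambient; luminescence.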
# TSHR ag = qHTS Assay for Agonists of the Thyroid Stimulating Hormone Receptor | Thyrotropin receptor (Homo sapiens), P16473 | HEK293-CNG-TSHR cells (CNG channel as cAMP sensor), membrane potential dye, cAMP | Potency, µM (titrated, usually from 57.1 µM), without a hit: at the top dose activation, usual class: activators | 0.48% of 73,000 active | AID 926, 2007; active means well fitted activation curve with a large enough effect in the main read-out, with a control signal flat, not every such curve was filed as active; inconclusive means small, poorly fitted or top-dose-only effect, or a change in a side signal; inactive means no such curve, though single readings can be large or run the other way; % of control where 0% means no effect;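 further: the control signal comes from parental cells without the receptor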
# Target sequence (P16473 whole entry, looked up): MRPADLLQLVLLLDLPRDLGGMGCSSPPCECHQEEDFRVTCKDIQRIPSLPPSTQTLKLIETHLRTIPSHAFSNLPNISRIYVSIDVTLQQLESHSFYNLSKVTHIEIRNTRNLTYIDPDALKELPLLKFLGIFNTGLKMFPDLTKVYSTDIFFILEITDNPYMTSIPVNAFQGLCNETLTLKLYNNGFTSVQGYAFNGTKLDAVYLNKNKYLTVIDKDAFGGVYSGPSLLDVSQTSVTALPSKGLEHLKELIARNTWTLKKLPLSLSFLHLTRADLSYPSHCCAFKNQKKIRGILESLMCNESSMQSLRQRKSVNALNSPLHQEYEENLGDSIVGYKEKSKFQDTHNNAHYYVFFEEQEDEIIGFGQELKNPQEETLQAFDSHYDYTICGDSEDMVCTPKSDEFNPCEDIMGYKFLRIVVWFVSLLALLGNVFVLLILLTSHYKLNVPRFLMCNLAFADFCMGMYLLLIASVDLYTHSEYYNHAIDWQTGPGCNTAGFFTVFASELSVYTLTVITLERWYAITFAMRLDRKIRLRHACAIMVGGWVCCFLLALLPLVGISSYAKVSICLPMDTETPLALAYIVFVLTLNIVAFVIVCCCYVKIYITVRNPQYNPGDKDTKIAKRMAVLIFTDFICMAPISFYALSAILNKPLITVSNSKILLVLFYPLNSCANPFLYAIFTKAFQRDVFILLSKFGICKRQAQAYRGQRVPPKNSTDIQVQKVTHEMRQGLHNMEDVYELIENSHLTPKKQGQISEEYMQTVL
#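 cAMP rise detected as CNG-channel membrane depolarization by fluorescent dye (emission 590 nm), 30 min after compound, following 60 min dye loading containing 100 uM RO 20-1724 at room temperature. Cells: TSHR/CNG HEK 293, with parental CNG HEK 293 as control.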
# Bst PK mod = Pyruvate Kinase; purified pyruvate kinase, luminescence ATP production; ribose 5-phosphate activator present at AC10; Potency, µM; 1.2% of 51,000 active; AID 361, 2006; in the data active means potency below about 11 µM; inconclusive means mostly about 12 µM to 25 µM;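 the screen sought inhibitors and activators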;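 further: scaled between full activation by ribose 5 phosphate and full inhibition by luteolin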
# * marks the source's active call; other numbers are inactive results; i = inactive; ? = inconclusive; · = no result shown; [ ] = another dose, or the depositor's remark. The list is not random: actives were taken first. Their share in the collection is about 7.2%. Unless noted, the call rests on the fitted dose curve; in most records, active means well fitted curve in the direction sought with a large enough effect; inconclusive means small, poorly fitted or top-dose-only effect, or another doubt; inactive means no such curve, though single readings can be large; an effect the other way counts as inactive or inconclusive. Potency means the concentration at half of the fitted maximal effect.
SMILES,HEK293 cAMP cs,Tau filament bind,ERK AVP block,FLuc inh,TSHR ag,Bst PK mod
COCCNC(=O)C1(CC(C)C)C=CCN1C(=O)OC (stereo not given),?,7%,1%,·,?,·
O=C1C[C@H]2C(=O)[C@@H]1[C@@H](C(=O)O)[C@H]2C(=O)O,12%[11.4 µM],-11%[11.4 µM],-8%[11.5 µM],2%[11.4 µM],-4%[11.4 µM],·
N=c1c(C(=O)NCc2ccccc2)cc2c(=O)n3ccccc3nc2n1Cc1ccco1,·,·,·,-2%[25.5 µM],·,·
CCOC(=O)C1=C(CN2CCC(C)CC2)NC(=O)NC1c1ccc(Cl)cc1 (stereo not given),24%,16µM*,7%,2%,27%,>57
COc1cc(CO)cc(Br)c1OCC(=O)O,13%,19%,-17%,-7%,25µM*,·
O=S(=O)(c1ccccc1)N1CCC2(CC1)CN(c1ccncc1)C2,3%,2%,43%,0%[11.4 µM],5%,·
Cc1cccc(C)c1,2%,-2%,-3%,·,-7%,·
CN1CCN(c2ccc(Cl)cc2NC(=O)c2cccc(S(=O)(=O)N(C)C)c2)CC1,-3%,20%,-4%,3%,-10%,>57
Cc1ccc(C)c(Cn2nnc3c(=O)[nH]c(C4CCCN(C(=O)C5CCCCC5)C4)nc32)c1 (stereo not given),20µM*,45%,19%,2%,?,>57
Clc1ccc(-c2cn3c(n2)CCC3)cc1,·,·,·,13µM*,·,?
Cc1occc1-c1nnc(SCc2cc(=O)n3cc(Br)ccc3n2)n1C,8%,66%,0%,0%,1%,>57
C/C(=C\C(=O)Nc1nccs1)c1ccccc1,3%,7%,-8%,25µM*,1%,i
CC1(C)c2ssc(=S)c2-c2ccccc2N1C(=O)c1ccco1,5%,3.2µM*,13%,3%,-15%,>57
O=C(CCNc1ccc(F)c(Cl)c1)c1ccco1,?,-6%[11.4 µM],1%,-1%,?,·
CC(C)NC(=O)N1CC[C@@]2(CCCN(C(=O)c3ccncc3)C2)C1,5%,-12%,2%,-2%[11.4 µM],12%,·
N[C@H](Cc1cccc(-c2ccccc2CP(=O)(O)O)c1)C(=O)O,14%,8%,?,1%,6%,·
O=C(Nc1ccc2nc(-c3ccc(Br)o3)[nH]c2c1)c1cccs1,23%,-15%,?,13µM*,14%,?
CC(C)(C)c1ccc(C(=O)/C=C2\NC(=O)CS2)cc1,-13%,3%,?,2.5µM*,3%,3.3*
CCCCCCCCCCCCCCC(C(=O)OC)C(O)(CC(=O)OC)C(=O)OC (stereo not given),·,·,11%,·,·,·
Nc1nc(-c2ccc(Cl)cc2)cc(C(F)(F)F)n1,7%,-7%,7%,4%,0%,i
Cc1noc(NS(=O)(=O)c2cccc3c(N(C)C)cccc23)c1C,?,?,4%,2%,?,·
O=C(Nc1ccc(Cl)cc1C(=O)Nc1ccc(Br)cn1)c1ccco1,20µM*,51%,-6%,0%,?,>57
c1coc(Cn2c(SCc3nc4ccccc4[nH]3)nnc2-c2cccs2)c1,8%,4%,-3%,6%,30%,·
COc1ccc(NC(=O)N2CC3(CCN(C(=O)c4csnn4)CC3)C2)cc1,?,10%,-2%,-3%[11.4 µM],?,·
O=C(C1CCCCC1)N1CCCC(c2nc3c(nnn3Cc3ccccc3)c(=O)[nH]2)C1 (stereo not given),?,5%,0%,1%,?,>57
SMILES,HEK293 cAMP cs,Tau filament bind,ERK AVP block,FLuc inh,TSHR ag,Bst PK mod
Cc1cc(C)c2c(N)c(C(=O)Nc3nccs3)sc2n1,-2%,352%,10%,0.5µM*,-5%,·
CCCCC/C=C\C[C@H](O)/C=C\c1cccc(C[C@H](O)CCCCO)n1,11%,-4%,10%,3%,-4%,·
Cc1cc(NC(=O)c2ccc3c(c2)OCCO3)no1,3%,-16%,-1%,2µM*,-5%,3*
CC(/C=C/C=C(C)/C=C/C(=O)O)=C\C=C\C=C(C)\C=C\C=C(C)\C=C\C(=O)O,31%,3.2µM*,-1%,·,0%,·
Cn1cccc1-c1nc2ccc(NC(=O)c3cccs3)cc2[nH]1,1%,?,20µM*,-24%,4%,i
C=CCn1c(SCc2ccc(C#N)cc2)nnc1-c1cccc(OC)c1,3.2µM*,6%,-6%,5%,?,>57
CN1CCN(c2ncc3nc(-c4ccc(Cl)cc4)c(=O)n(C4CC4)c3n2)CC1,7%,12%,19%,-1%[11.4 µM],3%,·
O=C(NCc1ccco1)C(c1cccs1)N(C(=O)Cc1cccs1)c1ccccc1 (stereo not given),13µM*,-4%,5%,2%,?,>57
c1nnc(NCNc2nncs2)s1,?,3%[11.4 µM],-16%[11.5 µM],1%[11.4 µM],?,·
Cc1cc(NC(=O)c2cccc(F)c2)ncc1NC(=O)c1ccco1,2%,-1%,2%,16µM*,29%,·
COc1ccc2nc(C)cc(Nc3ccc(N4CCOCC4)cc3)c2c1,-53%,5µM*,?,2%,?,?
OC[C@@H]1O[C@@H](n2cnc3c(NC4CCCCC4)ncnc32)[C@@H](O)[C@H]1O,21%,15%,-27%,-13%,·,·
COc1ccc(-c2cc(CCCC(=O)NCCc3cc(OC)ccc3OC)no2)cc1,32µM*,82%,-19%,-22%,?,>57
CCOC(=O)c1oc2ccccc2c1CSc1nnnn1-c1ccc(OC)cc1,16µM*,1%,-10%,3%,?,>57
COc1ccc(-c2cnnn2-c2ccc(NC(=O)c3ccco3)cc2)cc1OC,?,-26%,16µM*,0%,?,>57
CC(C)(C)c1ccccc1NC(=O)c1ccco1,1%,-1%,-9%,2%,4%,>57
O=C(CN1CCOCC1)N1CCN(S(=O)(=O)c2ccccc2)C1c1ccccc1 (stereo not given),?,1%,-16%,1%,?,>57
O=C(NC1=NCCS1)c1ccncc1,0%,5%,-14%,1%,2%,>57
